Spn PMK inh = S. pneumoniae PMK inhibitors, primary screen, biochemical, mevalonate pathway, pilot trial included. phosphomevalonate kinase (Streptococcus pneumoniae D39). purified PMK, PK/LDH-coupled NADH absorbance 340 nm. inhibition, % at 10 µM. 65,000 tested, 0.49% active. AID 539, 2006;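 active = top-ranked compounds by inhibition in the single 10 µM screen, taking a fixed number of the strongest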;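 note: 0% = full reaction with DMSO carrier and 100% = background rate without enzyme reaction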
NADH enzymes = inhibitors of PK/LDH coupling enzymes, profiling panel, artefact control, biochemical, MLSMR library; AID 774, 2007; coupled PK/LDH NADH assays, four targets; IC50, µM (highest dose often 10 µM), for the others: at the highest dose inhibition; 65,000 tested, 0.02% active;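 active = single-dose screening hits from any of four coupled enzyme assays that gave an IC50 when retested across doses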;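 note: the DPM-DC format reads NADH fluorescence rather than 340 nm absorbance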
DPM-DC inhibit = S. pneumoniae DPM-DC inhibitors, primary screen, biochemical, PK/LDH-coupled NADH fluorescence; purified DPM-DC; calls only at 10 µM; 65,000 tested, 0.49% active; AID 556, 2006;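 active = the 320 compounds with the highest percent inhibition in the single-dose primary screen, excluding strongly autofluorescent ones, cut at about 32% in these data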;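 note: kinetic rate of NADH fluorescence loss reporting ADP formed by the decarboxylase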
Spn MK inh = S. pneumoniae MK inhibitors, primary screen, biochemical, PK/LDH-coupled NADH absorbance; mevalonate kinase [Streptococcus pneumoniae D39]; purified MK, PK/LDH-coupled NADH absorbance 340 nm; inhibition, % at 10 µM; 65,000 tested, 0.48% active; AID 555, 2006;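 active = ranked among the strongest by inhibition in the single 10 µM screen, a fixed top-ranked set picked for dose follow-up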
Autofluor 339 = intrinsic fluorescence of library compounds, ex339/em460 – biochemical, MLSMR library, data from DPM-DC assay, artefact control, profiling panel; compound autofluorescence, ex339/em460 nm, NADH buffer; hits give high values; 1 = no-compound wells, NADH background; fluorescence fold increase at 10 µM; 65,000 tested, 5.5% active; AID 709, 2007;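 active = at 10 µM, mean starting fluorescence two-fold or more over control wells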;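 note: signal is the first read of a kinetic run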
A340 absorber = compound light absorbance at 340 nm, profiling panel, artefact control, biochemical, MLSMR library, data from PS, PMK, MK assays | compound absorbance at 340 nm, fold over control | fold change at 10 µM | AID 708, 2007 | 65,000 tested, under 10 active;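 active = at 10 µM dose, initial 340 nm absorbance at least 2 fold that of control wells; inactive = change under 2 fold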;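 note: initial absorbance extrapolated from kinetic A340 decline of NADH oxidation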
* hit, by the source's call; i = inactive; · = not tested or not shown; + = active, no number. This is a sample that favours compounds with a hit; in the whole collection about 6.3% have one here.

SMILES	Spn PMK inh	NADH enzymes	DPM-DC inhibit	Spn MK inh	Autofluor 339	A340 absorber
Cc1cccc2cc(CN(CCN3CCCC3)C(=O)NC3CCCCC3)c(=O)[nH]c12	30.0*	4.0%	i	3.0	1.21	1
CCS(=O)(=O)N1CCC(C(=O)NCCc2ccc(C)cc2)CC1	24.0	3.0%	i	0.0	1.05	0.99
COc1ccc(-c2nc3n(n2)C(c2ccccc2Cl)C(C(N)=O)=C(C)N3)cc1 (stereo not given)	6.0	3.0%	i	1.0	1.18	1.04
Cc1ccc(CN2CCSc3ccc(C(=O)N4CCN(c5ncccn5)CC4)cc32)cc1	3.0	3.0%	·	2.0	4.93*	1.01
COc1ccc(NC(=O)NS(=O)(=O)c2ccc(C)cc2)c(OC)c1	11.0	8.0%	i	12.0	1.58	1.01
N#Cc1nc(-c2cccs2)oc1NCCc1ccccc1	10.0	3.0%	·	0.0	2.49*	0.99
CCN1CCN(c2cc3c(cc2F)c(=O)c(C(=O)O)cn3C2CC2)CC1	23.0	7.0%	·	6.0	2.16*	1.01
Cc1sc2ncnc(-n3cnc4ccccc43)c2c1C	5.0	6.0%	i	9.0	2*	1.02
CC(C)CC(=O)N1CCN(S(C)(=O)=O)CC1	0.0	2.0%	i	5.0	1.07	1
CCCC(=O)Nc1nn(C)c2nc3c(C)cccc3cc12	2.0	3.0%	i	4.0	1.67	1.06
COc1cc(C(=O)OCC(=O)c2cc(C)n(C)c2C)cc(NC(=O)c2ccco2)c1OC	10.0	11.0%	i	0.0	2.94*	1.05
Cc1ccc(-c2[nH]n3c(=O)c4c(nc3c2C)CCCC4)cc1	6.0	12.0%	i	15.0	2.39*	1.04
Cc1cc(N2CCCCCC2)nc(-c2ccccc2O)n1	1.0	4.0%	·	7.0	3.79*	1.05
Cc1cc(C)c(C#N)c(SCC(=O)CC(=O)OC(C)C)n1	7.0	13.0%	i	6.0	2.98*	1.01
CCOc1cc(-c2nc3ccccn3c2NCC2CCCO2)ccc1O (stereo not given)	15.0	4.0%	·	14.0	3.02*	1.02
CCOC(=O)c1c(C)c(C(=O)N(C)C2CCCCC2)c(C)n1C	17.0	9.0%	i	9.0	1.12	0.98
COC(=O)c1cc2nc(-c3ccccc3)cc(C)n2n1	0.0	7.0%	·	13.0	3.65*	1.03
O=C(C1CC1)N1CCc2cc(S(=O)(=O)N(CCO)Cc3ccccc3)ccc21	5.0	2.0%	i	7.0	1.1	1
COCc1cc(C)nc2sc(C(=O)Nc3nccs3)c(N)c12	0.0	1.0%	·	2.0	2.2*	1.14
CCOC(=O)C1CCCN(C(=O)CCn2nc(-c3ccccc3)ccc2=O)C1 (stereo not given)	17.0	6.0%	i	0.0	1.2	1.01
CCCOC(=O)NC(CC)COC(=O)Nc1cccc(C)c1C (stereo not given)	11.0	7.0%	i	4.0	0.99	0.98
O=C(c1nc2nc(-c3ccc(Cl)cc3)cc(C(F)(F)F)n2n1)N1CCOCC1	5.0	10.0%	·	15.0	3.18*	1.14
CCC(C)(C)n1nnnc1CN(Cc1ccco1)Cc1cc2cc3c(cc2[nH]c1=O)OCO3	8.0	8.0%	·	7.0	3.52*	1.15
CCCC(=O)c1cc(F)c(N2CCOCC2)cc1C	13.0	6.0%	i	5.0	1.09	1
Cn1cnc2cc(NS(=O)(=O)c3ccc(Br)cc3)ccc21	0.0	2.0%	i	5.0	0.95	1.02
SMILES	Spn PMK inh	NADH enzymes	DPM-DC inhibit	Spn MK inh	Autofluor 339	A340 absorber
CCOc1ccc(-c2nnc(SCC(=O)N3CCN(c4ccccc4)CC3)o2)cc1	26.0*	4.0%	i	11.0	1.05	1.01
CCCC(=O)NCCCc1nc2ccccc2n1C(C)C	0.0	2.0%	i	5.0	1.12	1.02
COC(=O)CC(=O)CSc1nc2c(cc1C#N)CCC2	0.0	1.0%	·	2.0	3.82*	1.13
CCOc1ccc(C2C=C(c3ccccc3)Nc3ncnn32)cc1 (stereo not given)	8.0	9.0%	·	10.0	2.36*	1.06
COc1ccc(OC)c(-n2c(SCC(=O)NCc3ccco3)nnc2-c2c[nH]c3ccccc23)c1	9.0	6.0%	i	10.0	1.06	1.05
CCCCc1cc2c(c(NC(=O)CC)n1)c(=O)oc1ccccc12	6.0	4.0%	i	0.0	2.25*	1.07
CC(C)Cc1nc(N2CCCCC2)c(C#N)c2c1CCC2	5.0	3.0%	i	4.0	1.78	1.03
CCOc1ccc(-n2c(-c3ccco3)n[nH]c2=S)cc1	11.0	25.0%	i	60.0*	1.19	0.99
COc1ccc2c(c1)c(=O)oc1cc(OCC(=O)N3CCC(C)CC3)ccc12	10.0	7.0%	·	3.0	3.51*	1.07
COCc1cc(C)c2c(N)c(C#N)sc2n1	21.0	4.0%	·	0.0	2.44*	1.04
O=C(CCSc1nc(-c2ccco2)cc(C(F)(F)F)n1)N1CCN(c2ccccc2)CC1	3.0	1.0%	i	0.0	1.14	1.1
COc1ccc(S(=O)(=O)NCC(=O)N(CC(=O)NCC2CCCO2)c2ccccc2C)cc1 (stereo not given)	18.0	4.0%	i	8.0	1.05	0.96
CCOC(=O)c1ccccc1NC(=O)c1cc2sccc2n1C	9.0	4.0%	i	5.0	2.57*	1.02
COCCn1c(C2CCCCC2)nc2sc3ccccc3c(=O)c2c1=O	11.0	9.0%	i	16.0	1.09	1.07
CN(CCNC(=O)C1CC(=O)N(C2CCCC2)C1)Cc1ccccc1 (stereo not given)	9.0	4.0%	i	4.0	1.06	1.05
O=S(=O)(NCC(c1cccnc1)N1CCN(c2ccccc2)CC1)c1cc(F)ccc1F (stereo not given)	20.0	2.0%	i	0.0	1.03	1
O=C(C1CCCN(Cc2cccnc2)C1)N1CCCCC1 (stereo not given)	5.0	17.0%	i	45.0*	1.13	1.03
CC(=O)Nc1ccc(C(=O)n2nc(C)cc2C)cc1	0.0	0.0%	i	0.0	1.07	1.01
COc1ccccc1-c1noc(-c2cccnc2)n1	9.0	4.0%	i	10.0	1.07	0.98
CCCS(=O)(=O)c1nnnn1-c1cccc(OC)c1	5.0	3.0%	i	4.0	1.09	1.05
CCCOC(=O)C1[C@H]2C(=O)N(CC3CCCO3)C[C@]23C=C[C@H]1O3 (stereo not given in full)	6.0	2.0%	i	1.0	1.08	1.01
COc1ccc(-c2oc3ncn(CCN4CCOCC4)c(=N)c3c2-c2ccc(OC)cc2)cc1	16.0	6.0%	i	10.0	1.52	1.06
CCC(=O)Nc1c2c(nn1-c1ccc(OC)cc1)CS(=O)C2 (stereo not given)	2.0	1.0%	i	2.0	1.12	1.04
COC(=O)c1nonc1NCn1nnc2ccccc21	29.0*	12.0%	i	7.0	1.08	0.98
